# Laboratory results taken from the antibiotic and cytotoxicity screens of Wong et al. (2023).
# In all, about 39,000 compounds went through this assay and about 3,300 (8.5%) were called active. The list comes from a sample in which actives are over-represented; it also holds similar structures and randomly drawn compounds.
# Tested on: HepG2
# Experiment: cytotoxicity call (relative viability < 0.9)
# Conditions: 10 µM
row,SMILES,cytotoxicity call
1,C[C@H]1CN([C@@H](C)CO)C(=O)c2cccc(NC(=O)C3CC3)c2O[C@@H]1CN(C)S(=O)(=O)c1ccc(F)cc1,inactive
2,O=C(CN1CCOCC1)NCC[C@H]1CC[C@H](NS(=O)(=O)c2ccc(Cl)cc2)[C@@H](CO)O1,inactive
3,CC1CC2C3CCC4=CC(=O)C=CC4(C)C3(Cl)C(O)CC2(C)C1(OC(=O)c1ccco1)C(=O)CCl (stereo not drawn),active
4,Cc1noc(C)c1NC(=O)Nc1ccc2c(c1)CC(=O)N([C@H](C)CO)C[C@@H](C)[C@@H](CN(C)Cc1ccc(C(=O)Nc3ccccc3N)cc1)O2,inactive
5,C[C@@H]1CCCCO[C@H](CN(C)Cc2ccc3c(c2)OCO3)[C@H](C)CN([C@H](C)CO)C(=O)c2cc(NC(=O)Nc3ccc(C(F)(F)F)cc3)ccc2O1,active
6,C[C@@H]1CN([C@@H](C)CO)C(=O)Cc2cc(NC(=O)Nc3ccc(F)cc3)ccc2O[C@H]1CN(C)Cc1ccc(-c2ccccc2)cc1,active
7,C[C@@H]1CN([C@@H](C)CO)C(=O)c2cccc(NC(=O)c3cnccn3)c2O[C@H]1CN(C)Cc1ccccc1,inactive
8,O=C1c2c(O)ccc(O)c2C(=O)c2c(NCCNCCO)ccc(NCCNCCO)c21,active
9,CNC[C@H]1OCCCC[C@H](C)Oc2ccc(NC(=O)Nc3ccc(C(F)(F)F)cc3)cc2C(=O)N([C@H](C)CO)C[C@@H]1C,inactive
10,O=C(O)/C=C/c1cnc[nH]1,inactive
11,CN(C)C(=O)C[C@@H]1CC[C@@H]2[C@H](COC[C@@H](O)CN2S(=O)(=O)c2ccccc2)O1,inactive
12,C[C@H]1CCCCO[C@@H](CN(C)Cc2ccccc2)[C@@H](C)CN([C@@H](C)CO)C(=O)c2cc(NC(=O)Cc3ccccc3)ccc2O1,inactive
13,CC(C)N1CCN(c2ccc(OCC3COC(Cn4cncn4)(c4ccc(Cl)cc4Cl)O3)cc2)CC1 (stereo not drawn),inactive
14,CC(C)CC#Cc1ccc2c(c1)O[C@H](CN(C)C(=O)c1cccnc1)[C@@H](C)CN([C@@H](C)CO)S2(=O)=O,inactive
15,[O-][NH2+]N(CCO)CCO,inactive
16,CC(C)NC(=O)N(C)C[C@H]1Oc2c(NC(=O)C3CCCCC3)cccc2C(=O)N([C@H](C)CO)C[C@@H]1C,inactive
17,COc1ccc(S(=O)(=O)Nc2ccc3c(c2)C(=O)N([C@@H](C)CO)C[C@H](C)[C@@H](CN(C)C(=O)Nc2ccc(C(F)(F)F)cc2)OCCCC[C@H](C)O3)cc1,active
18,COc1ccc([Si](C)(C)[C@@H]2[C@@H](CCO)O[C@]3(C(=O)N(Cc4cccc(N5CCCCC5=O)c4)c4ccccc43)[C@H]2C)cc1,inactive
19,C[C@@H]1CN([C@H](C)CO)C(=O)c2cc(NC(=O)NC3CCCCC3)ccc2O[C@@H](C)CCCCO[C@H]1CN(C)Cc1ccc2c(c1)OCO2,inactive
20,CC(C)NC(=O)Nc1ccc2c(c1)C(=O)N([C@H](C)CO)C[C@@H](C)[C@@H](CN(C)Cc1ccc(C(F)(F)F)cc1)OCCCC[C@@H](C)O2,inactive

row,SMILES,cytotoxicity call
1,COc1ccc(S(=O)(=O)Nc2cccc3c2O[C@@H](CN(C)C(=O)Nc2c(C)noc2C)[C@H](C)CN([C@H](C)CO)C3=O)cc1,inactive
2,Nc1nnc(SC[C@@H](O)CO)s1,inactive
3,C[C@@H]1CCCCO[C@H](CN(C)C(=O)NC2CCCCC2)[C@@H](C)CN([C@H](C)CO)C(=O)c2cc(NC(=O)Nc3ccccc3)ccc2O1,inactive
4,C[C@H](CO)N1C[C@H](C)[C@@H](CN(C)C(=O)Nc2ccc(C(F)(F)F)cc2)Oc2c(NC(=O)Nc3ccc(C(F)(F)F)cc3)cccc2C1=O,active
5,C[C@@H]1CN([C@@H](C)CO)C(=O)Cc2cc(NS(=O)(=O)c3cn(C)cn3)ccc2O[C@@H]1CN(C)Cc1ccc(C(=O)Nc2ccccc2N)cc1,inactive
6,C[C@H]1CN([C@@H](C)CO)C(=O)c2cc(NC(=O)Nc3ccc(C(F)(F)F)cc3)ccc2O[C@H]1CN(C)Cc1ccc(-c2ccccc2)cc1,active
7,C[C@@H]1CN([C@H](C)CO)S(=O)(=O)c2ccc(C#Cc3ccncc3)cc2O[C@@H]1CN(C)S(=O)(=O)c1ccccc1,active
8,CO[C@H](CN(C)C(=O)C1CCOCC1)[C@@H](C)CN(C(=O)Nc1ccc(C(F)(F)F)cc1)[C@H](C)CO,inactive
9,CC1C(=O)OC2C1CCC1(C)CCC(=O)C(C)C21 (stereo not drawn),inactive
10,C[C@@H]1CN([C@H](C)CO)C(=O)Cc2cc(NC(=O)Cc3ccccc3)ccc2O[C@@H]1CN(C)Cc1ccc(-c2ccccc2)cc1,active
11,C[C@@H]1CN([C@H](C)CO)C(=O)Cc2cc(NC(=O)Cc3ccccc3)ccc2O[C@H]1CN(C)Cc1ccc(Cl)c(Cl)c1,inactive
12,COc1ccc(C#Cc2ccc3c(c2)[C@]2(C(=O)N3)[C@H](c3ccc(OCCO)cc3)N3[C@H](c4ccccc4)[C@H](c4ccccc4)OC(=O)[C@H]3[C@@H]2C(=O)NC[C@H](O)c2ccccc2)cc1,inactive
13,C[C@@H]1CCCCO[C@@H](CN(C)Cc2ccc(C(F)(F)F)cc2)[C@@H](C)CN([C@@H](C)CO)C(=O)c2cc(NC(=O)Nc3ccc4c(c3)OCO4)ccc2O1,inactive
14,Cc1ccc(S(=O)(=O)N(C)C[C@H]2OCCCC[C@H](C)Oc3ccc(NC(=O)Nc4ccc(F)cc4)cc3C(=O)N([C@@H](C)CO)C[C@H]2C)cc1,inactive
15,C[C@@H]1CN([C@H](C)CO)C(=O)Cc2cc(NC(=O)Nc3ccccc3)ccc2O[C@@H]1CN(C)Cc1ccc(C(F)(F)F)cc1,active
16,COc1ccc(NC(=O)Nc2ccc3c(c2)C(=O)N([C@@H](C)CO)C[C@@H](C)[C@@H](CN(C)Cc2ccc(C(=O)O)cc2)OCCCC[C@@H](C)O3)cc1,inactive
17,C[C@H]1CN([C@@H](C)CO)C(=O)c2cc(NS(=O)(=O)c3cccs3)ccc2O[C@@H]1CN(C)S(=O)(=O)c1ccccc1,inactive
18,Cc1ccc(S(=O)(=O)N[C@@H](Cc2ccccc2)C(=O)NCCn2cc(CCC(=O)NO)nn2)cc1,active
19,C[C@H](CO)N1C[C@H](C)[C@@H](CN(C)Cc2ccc(C(=O)O)cc2)Oc2c(NC(=O)C3CCOCC3)cccc2C1=O,inactive
20,C[C@H]1CCCCO[C@H](CN(C)Cc2ccc(C(F)(F)F)cc2)[C@@H](C)CN([C@@H](C)CO)C(=O)c2cc(NC(=O)C3CCCCC3)ccc2O1,active

row,SMILES,cytotoxicity call
1,Cc1ccc(NC(=O)Nc2cc(C(F)(F)F)ccc2F)cc1Nc1ccc2c(c1)NC(=O)/C2=C\c1ccc[nH]1,active
2,COC(=O)CCCCCCC(=O)N/N=C/[C@H](O)[C@H](O)[C@@H](O)[C@H](C)O,inactive
3,CO[C@H]1CN(C)C(=O)c2cc(NS(C)(=O)=O)ccc2OC[C@H](C)N(C(=O)C2CCOCC2)C[C@@H]1C,inactive
4,COC(=O)C1=C(C)NC(C)=C(C(=O)OCCCN2CCC(c3ccccc3)(c3ccccc3)CC2)[C@@H]1c1cccc([N+](=O)[O-])c1,active
5,COc1cc(O)c2c(=O)cc(C)oc2c1CC=C(C)C,inactive
6,COc1ccc(CN(C)C[C@H]2OCCCC[C@H](C)Oc3ccc(NS(=O)(=O)c4ccc(F)cc4)cc3C(=O)N([C@@H](C)CO)C[C@H]2C)cc1,active
7,O=C(Cn1cc(COc2ccc(-n3cccc3)cc2)nn1)NS(=O)(=O)c1ccccc1C(F)(F)F,inactive
8,COc1ccc(C(=O)Nc2ccc3c(c2)C(=O)N(C)[C@@H]2CC[C@H](CC(=O)NCC4CC4)O[C@@H]2CO3)cc1,active
9,C[C@@]1(c2ccc3c(c2)OCCO3)NC(=O)NC1=O,inactive
10,C[C@H](CO)N1C[C@H](C)[C@@H](CN(C)C(=O)CCC(F)(F)F)OCCCC[C@H](C)Oc2ccc(NC(=O)CCC(F)(F)F)cc2C1=O,inactive
11,C[C@@H]1CCCCO[C@H](CN(C)CC2CC2)[C@@H](C)CN([C@H](C)CO)C(=O)c2cc(NC(=O)Nc3cccc4ccccc34)ccc2O1,inactive
12,CC(=O)N(C[C@@H](O)CO)c1c(I)c(C(=O)NC[C@@H](O)CO)c(I)c(C(=O)NC[C@@H](O)CO)c1I,inactive
13,C[C@H]1CN([C@@H](C)CO)C(=O)c2cc(NC(=O)CCN3CCOCC3)ccc2O[C@@H]1CN(C)S(=O)(=O)c1cn(C)cn1,inactive
14,C[C@@H]1CN([C@H](C)CO)S(=O)(=O)c2ccc(C#Cc3ccncc3)cc2O[C@@H]1CN(C)C(=O)C1CCOCC1,active
15,COc1ccc(CN(C)C[C@@H]2OCCCC[C@@H](C)Oc3ccc(NS(=O)(=O)c4ccc(C)cc4)cc3C(=O)N([C@H](C)CO)C[C@@H]2C)cc1,inactive
16,C[C@@H]1CCCCO[C@@H](CN(C)Cc2ccc(Cl)c(Cl)c2)[C@H](C)CN([C@H](C)CO)C(=O)c2cc(NS(=O)(=O)c3ccc(Cl)cc3)ccc2O1,active
17,CNC(=O)Cc1cnc(N)s1,inactive
18,CO[C@H](CN(C)S(=O)(=O)c1ccc(F)cc1)[C@@H](C)CN([C@H](C)CO)S(=O)(=O)c1cccc(Cl)c1,inactive
